# Screening results (PubChem)
# In the library only some 3.8% were active in any assay of this set; here they are far more common.
# HSF-1 act – increases HSF-1 driven luciferase reporter signal; NIH3T3-HGL HSF-1 luciferase reporter, MG132, 8 h; 100% = twice DMSO control signal; activation, % at 9 µM; 300,000 compounds, 1.7% hits;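 active means mean replicate activation of at least 50% with a set share of replicates each reaching 50%; inconclusive means only one of those two conditions met; inactive means mean below 50% and too few replicates reaching it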;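 further: 0% = median of the neutral control wells and 100% = twice that signal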
# Wnt act – activators of Wnt/beta-catenin signaling. 300,000 compounds, 1.2% hits. AID 743398. Wnt/beta-catenin reporter cell assay, activator, plate reader. activation, % at 9.35 µM; in the data active means activation above about 30%, passing the limit was not always enough; inconclusive means no clear call, values can overlap the other calls;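 further: 0% = neutral control wells and 100% = positive control wells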
# HSF1 inh – HSF1 inhibition; NIH3T3-HGL HSE-luciferase, MG132-induced, luminescence 8 h; stronger effect = lower value; 300,000 compounds, 0.77% hits; AID 2098; activity change, negative = inhibition, % at 7.5 µM (by protocol);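 active means more than half of replicate wells show activity change below -50%, luminescence cut by over half; inconclusive means some wells, but at most half, below -50%; inactive means no replicate well below -50%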;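 further: luciferase reports HSF-1 transcriptional activity via heat shock element; 0% = median of DMSO wells and -100% = zero luminescence signal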
# MITF act – MITF TRPM1 promoter activation in melanoma cells; AID 588334; SK-MEL-5 TRPM1-promoter luciferase, 24 h; % of positive control, neutral wells = 0; 300,000 compounds, 0.75% hits; activation, % at 12.5 µM;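 active means mean activation of at least 80% with every replicate also reaching 80%; inconclusive means mean reaches 80% but some replicate falls short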;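 further: 0% = neutral control wells and 100% = parthenolide positive control wells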
# esBAF inh – blocks esBAF chromatin remodeling in mouse ES cells; Bmi1-luciferase knock-in reporter, 24 h; 100% = twice the neutral-well signal; reporter increase, % at 12.5 µM; 350,000 compounds, 2% hits; AID 602393; in the data active means activation above about 40%; inconclusive means no clear call, values can overlap the other calls;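 further: 0% = median of the plate's neutral control wells and 100% = double that signal; a rise in the Bmi1 reporter signal indicates esBAF inhibition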
# An asterisk follows results filed as active; ? = inconclusive; / = not tested or not shown.
SMILES,HSF-1 act,Wnt act,HSF1 inh,MITF act,esBAF inh
CO[C@H]1CN(C)C(=O)c2ccc(NC(=O)c3cccc(F)c3)cc2OC[C@@H](C)N(CC2CC2)C[C@@H]1C,/,/,/,/,4
Cc1nnc(CN(C)C(=O)c2cc(COc3ccc(F)cc3Cl)on2)o1,19,18,17,48,53*
COc1ccc(C/C(O)=C(\C#N)c2nc3ccccc3[nH]2)cc1OC,59*,/,15,9,0
CC(C)CC#Cc1ccc2c(c1)O[C@@H](CN(C)C(=O)Nc1ccccc1F)[C@@H](C)CN([C@H](C)CO)S2(=O)=O,/,/,/,/,3
N#Cc1ncc(Cc2ccccc2)nc1C#N,97*,-1,97,/,7
O=C(c1cc(-c2ccc(Cl)c(Cl)c2)on1)N1CCCCCC1,46,22,25,131*,59*
O=C1CCC(C(=O)N2CCCCO2)CN1CCc1ccccc1 (stereo unspecified),31,28,18,66,51*
Cc1cc(Cl)n2c(nc3cc(F)c(F)cc32)c1C#N,179*,-22,110,-98,/
Cc1ccc(C(=O)Nc2ccccc2C(=O)O)cc1S(=O)(=O)NCc1ccccc1,-93,1,-92*,-4,/
O=C(NCc1ccccc1)C1CCCN(S(=O)(=O)c2cccc3nsnc23)C1 (stereo unspecified),-78,0,-72*,1,-7
Cc1ccc(S(=O)(=O)Nc2ccc3c(c2)C(=O)N([C@@H](C)CO)C[C@H](C)[C@@H](CN(C)Cc2ccncc2)O3)cc1,/,/,/,/,-3
CN1C(=O)c2cc(NC(=O)c3ccc(Cl)cc3)ccc2OC[C@@H]2O[C@H](CC(=O)NCc3cccc(F)c3)CC[C@@H]21,/,/,/,/,16
CNC[C@@H]1OCCCC[C@@H](C)Oc2ccc(NC(=O)Cc3ccccc3)cc2C(=O)N([C@H](C)CO)C[C@@H]1C,/,/,/,/,1
CC(N1CCOC1=O)S(=O)(=O)c1ccccc1 (stereo unspecified),-81,2,-76*,-8,-3
COc1ccc(Cn2c(C3CC3)nc3ccc(NC(C)=O)cc3c2=O)cc1,51*,/,29,67,?
C[C@@H]1CCCCO[C@H](CN(C)Cc2ccccc2)[C@@H](C)CN([C@@H](C)CO)C(=O)c2cc(NC(=O)Cc3ccccc3)ccc2O1,/,/,/,/,-2
O=C(NCc1ccco1)c1ccc(C(F)(F)F)cc1,27,/,12,4,/
COc1ccccc1NC(=O)COc1ccccc1C(=O)c1cnn(-c2ccccc2)c1,2,50*,13,80,/
C[C@H]1CN([C@@H](C)CO)C(=O)c2cc(NC(=O)Nc3ccc(C(F)(F)F)cc3)ccc2O[C@@H]1CN(C)S(=O)(=O)c1cn(C)cn1,/,/,/,/,5
Cc1ccc(/C=C2\SC(N3CCCCC3)=NC2=O)cc1,16,7,15,64,42*
COc1ccc(NC(=O)c2cc(CN3C(=O)c4ccccc4C3=O)ccc2OC)cn1,-74,/,-67*,-17,4
COc1ccc(NC(=O)N(C)C[C@@H]2Oc3ccc(NC(=O)NC(C)C)cc3CC(=O)N([C@H](C)CO)C[C@H]2C)cc1,/,/,/,/,0
Cc1cc(C)c(NC(=O)C2c3ccccc3Oc3ccccc32)c(C)c1,16,-1,7,10,-1
CCCCCN1CC(O)=C(c2nc3ccccc3[nH]2)C1=N,17,7,9,52,/
CCC1Oc2ccccc2C(=O)N(CC(=O)c2ccc3c(c2)OCCO3)C1=O (stereo unspecified),33,-4,29,52,69*
SMILES,HSF-1 act,Wnt act,HSF1 inh,MITF act,esBAF inh
COc1ccc(S(=O)(=O)N(C)C[C@H]2OCc3cn(nn3)CCCC(=O)N([C@@H](C)CO)C[C@H]2C)cc1,/,/,/,/,-1
C[C@@H]1CCCCO[C@@H](CN(C)C(=O)Nc2ccc3c(c2)OCO3)[C@H](C)CN([C@H](C)CO)C(=O)c2cc(NC(=O)C3CCCCC3)ccc2O1,/,/,/,/,25
Clc1ccc(CSc2ncnc3c2ncn3C2CCCCO2)cc1 (stereo unspecified),/,12,/,37,33
Cc1nn2cc(-c3cccc(Cl)c3)cnc2c1Cl,8,-1,3,25,79*
Cc1ccsc1C1Nc2ccc3ncccc3c2C2=C1C(=O)CC(C)(C)C2 (stereo unspecified),11,/,5,-27,-7
COC(=O)c1ccc(CSc2nnnn2-c2ccc(C)cc2C)o1,71*,1,33,-4,4
Cc1ccc(OCCOCCOc2cccc3cccnc23)c(Br)c1,77*,/,30,21,/
O=C(Nc1ccccc1Br)c1ccc(N2CCCC2=O)cc1,9,37*,9,87*,55*
CCOC(=O)c1sc(Nc2ccc(F)cc2)nc1C,28,-5,14,25,/
COc1ccc(S(=O)(=O)Nc2cccc(-c3ccc(N4CCCCCC4)nn3)c2)cc1OC,11,1,6,36,19
CC1CCc2c(sc(NC(=O)CSc3ncn[nH]3)c2C#N)C1 (stereo unspecified),-38,-10,-33,/,/
O=C(Cc1ccccn1)NCC[C@@H]1CC[C@H](NC(=O)Nc2ccccc2)[C@@H](CO)O1,/,/,/,/,-1
C[C@H](CO)N1C[C@H](C)[C@@H](CN(C)S(=O)(=O)c2ccccc2)OCCCC[C@H](C)Oc2ccc(NS(=O)(=O)c3cccs3)cc2C1=O,/,/,/,/,11
Cc1ccccc1OCCCC(=O)Nc1ccccc1C(F)(F)F,91*,-1,38,0,-6
Clc1cccc(CSc2ncn(-c3ccccc3)n2)c1,37,2,19,55,42*
S=C(NNc1ccnc2cc(Cl)ccc12)Nc1ccc(Cl)cc1Cl,3,0,5,-65,49*
CNc1nc2c(Cl)cc(Cl)cc2s1,12,3,4,/,/
Cc1c(C(=O)Nc2cccc([N+](=O)[O-])c2)csc1-c1ccccc1,41,/,18,56,50*
COCCCNC(=O)c1ccc2c3c(onc13)-c1ccccc1C2=O,139*,/,100,/,/
CCOc1cc2c(C#N)c(N3CCCCC3)nc(N)c2c(N)n1,12,/,10,31,54*
Cc1ccc(-c2noc(CSc3ccccc3)n2)cc1,69*,52*,37,102*,0
Clc1cc(Cl)c2nc(N3CCCC3)sc2c1,37,36*,27,29,/
COC(=O)c1ccc(NC(=S)Nc2ccc(O)cc2)cc1,-20,1,-21,3,/
O=c1ccc2cc3ccoc3cc2o1,-5,-1,2,/,-9
O=C(O)CC(CN1C(=O)c2ccccc2C1=O)c1ccccc1 (stereo unspecified),-2,45*,-4,7,-10
Cc1cc(C)c2c(N)c(C(=O)Nc3ccccc3Cl)sc2n1,32,0,0,/,/
CCOc1ccccc1Nc1nc(-c2sc(NC(=O)c3ccccc3)nc2C)cs1,-32,/,-12,/,/
Cc1cnc(C(=O)OCC(=O)c2c[nH]c3ccccc23)cn1,/,5,/,-23,-4
CCOC(=O)N1CCN(C(=O)c2cc(COc3c(F)cccc3F)on2)CC1,41,45*,16,76,58*
O=C(Nc1nc2cc3c(cc2s1)OCO3)C1CCCCC1,48,32*,20,76,/
